This passage reports outcome results from PubChem BioAssay AID720690 (Broad Institute, 2013).

Potency and affinity values are given separately. Calls of active or inactive are those of the source.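 The calls were made as follows: active = every repeat run showing a signal drop whose fitted half-maximal concentration is at most twice the top tested concentration; inconclusive = repeat runs disagree, or flat partial drop, or poor fit; inactive = the rest.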

A short description of this assay: HEK293T cytotoxicity, dose response, cytotoxicity control for miR-122 modulator project, cell-based, activator set, cherry-pick (AID 720690). The settings on record: HEK293T viability, CellTiter-Glo luminescence, 48 h; series mostly up to 26 µM.
On to `COc1ccccc1C#Cc1ccc([C@H]2[C@@H](CO)N3CCCCN(CCC(F)(F)F)C[C@H]23)cc1`, for which the compound was called inactive. Then `CNC(=O)C[C@H]1CC[C@H]2[C@@H](COc3ccc(NC(=O)C4CC4)cc3C(=O)N2C)O1`, with “inactive”; and `CN1C(=O)c2cc(NC(=O)c3cccs3)ccc2OC[C@@H]2O[C@@H](CC(=O)N3CCOCC3)CC[C@H]21`, with “inactive”. Then `COC(=O)C[C@@H]1CC[C@@H]2[C@H](COc3ccc(NC(=O)Nc4cccc(F)c4)cc3C(=O)N2C)O1`, with “inactive”. Then `Cc1noc(C)c1NC(=O)Nc1ccc2c(c1)C(=O)N(C)[C@@H]1CC[C@H](CC(=O)N[C@H]3CCN(Cc4ccccc4)C3)O[C@H]1CO2`, with “inactive”; and `O=C(c1ccc(CNc2c(NC3CCCCC3)c(=O)c2=O)cc1)N1CCc2ccccc21`, with “inactive”; and `CCNC(=O)C[C@H]1CC[C@H]2[C@H](COc3ccc(NC(=O)Nc4cccc(OC)c4)cc3C(=O)N2C)O1`, with “inactive”.

Take `C/C=C/c1ccc([C@@H]2[C@H](CO)N(Cc3ccccn3)[C@H]2CNC(=O)CC)cc1`: the result was inactive.

As to `CN(C)CCCN(C(=O)CCc1ccccc1)c1nc2ccc(Br)cc2s1`, the compound was called inactive. Then `CCCNC(=O)Nc1ccc2c(c1)OC[C@@H](C)N(CCC)C[C@H](C)[C@H](OC)CN(C)C2=O`, with “inactive”. Then `CNC(=O)C[C@@H]1CC[C@H]2[C@@H](COc3ccc(NC(=O)c4cccc(OC)c4)cc3C(=O)N2C)O1`, with “inactive”. Then `C/C=C/c1ccc([C@@H]2[C@@H](CO)N(S(C)(=O)=O)[C@H]2CN(C)C(=O)CC)cc1`, with “inactive”; and `COc1cccc(-c2nn(-c3ccccc3)cc2CO)c1`, with “inactive”; and `CC(=O)Nc1ccc2c(c1)C(=O)N(C)[C@H]1CC[C@H](CC(=O)Nc3ccccc3Cl)O[C@@H]1CO2`, with “inactive”. As to `COCC(=O)N(C)C[C@H]1Oc2cc(-c3ccc(C#N)cc3)ccc2S(=O)(=O)N([C@@H](C)CO)C[C@H]1C`, the result was inactive. Take `COCC(=O)Nc1ccc2c(c1)C(=O)N(C)[C@H]1CC[C@@H](CC(=O)NC3CCCC3)O[C@H]1CO2`: the outcome was inactive.

As for `CN1C(=O)c2cc(NC(=O)c3ccccc3F)ccc2OC[C@H]2O[C@H](CC(=O)NCc3ccc4c(c3)OCO4)CC[C@@H]21`, the compound was classed as inactive. Then `COCC(=O)N(C)C[C@H]1Oc2cc(C#Cc3cccnc3)ccc2S(=O)(=O)N([C@@H](C)CO)C[C@@H]1C`, with “inactive”; and `CCC(=O)Nc1ccc2c(c1)C(=O)N(C)[C@@H]1CC[C@H](CC(=O)Nc3cccc(OC)c3)O[C@@H]1CO2`, with “inactive”. For the compound `O=C(c1ccco1)N1CCN(C2CC(=O)N(c3ccccc3)C2=O)CC1` (stereo not given), the outcome was inactive. Then `CC(C)(C)c1ccc(S(=O)(=O)NCCc2ccncc2)cc1`, with “inactive”. Then `CCC(=O)N1[C@H](CO)[C@H](c2ccccc2)[C@H]1CN(C(C)C)S(C)(=O)=O`, with “inactive”; and `CC(C)C(=O)Nc1ccc2c(c1)C(=O)N(C)[C@H]1CC[C@H](CC(=O)NCCc3ccccc3)O[C@H]1CO2`, with “inactive”. With `C/C=C/c1ccc([C@H]2[C@H](CO)N[C@H]2CN(C)S(=O)(=O)c2ccccc2)cc1`, the result was inactive. Then `CC(C)C(=O)Nc1ccc2c(c1)C(=O)N(C)[C@@H]1CC[C@H](CC(=O)O)O[C@H]1CO2`, with “inactive”.

Take `O=C(CC(F)(F)F)N1C[C@@H]2[C@H](c3ccccc31)[C@@H](CO)N2C(=O)C1CCCC1`: the call was inactive.

Regarding `O=C(COc1cccc2ccccc12)Nc1nc2ccccc2[nH]1`, the result was inactive. Then `CNC(=O)C[C@H]1CC[C@@H]2[C@@H](COc3ccc(NC(=O)c4cccc(OC)c4)cc3C(=O)N2C)O1`, with “inactive”. Then `N#Cc1c(N)nc2c(c1-c1cccs1)CCCC2`, with “inactive”; and `CN1C(=O)c2cc(NC(=O)Nc3cccc(Cl)c3)ccc2OC[C@H]2O[C@@H](CC(=O)NCCc3ccncc3)CC[C@H]21`, with “inactive”. Then `CCC(=O)N1C[C@H]2[C@@H](c3ccccc31)[C@H](CO)N2C(=O)Nc1ccccc1F`, with “inactive”. On to `CCC(=O)N(C)C[C@H]1Oc2cc(C#Cc3ccccc3)ccc2S(=O)(=O)N([C@@H](C)CO)C[C@H]1C`, for which the call was inactive. Consider `CCNC(=O)Nc1ccc2c(c1)C(=O)N(C)[C@H]1CC[C@H](CC(=O)NCc3ccccc3F)O[C@H]1CO2`, for which the outcome was inactive.

For the compound `C[C@@H]1CN([C@H](C)CO)S(=O)(=O)c2ccc(C3=CCCC3)cc2O[C@@H]1CN(C)C(=O)c1cnccn1`, the compound was classed as inactive. Then `C/C=C/c1ccc([C@H]2[C@H](CO)N[C@H]2CN(CC(C)C)C(=O)c2ccccn2)cc1`, with “inactive”. Then `CCOC(=O)c1nc(C)n(-c2ccc(Cl)cc2Cl)n1`, with “inactive”. Then `CC#CCCCC(=O)Nc1ccccc1C(=O)O`, with “inactive”. As for `COc1cccc(-c2csc(N3CCN(CC(=O)Nc4ccc5c(c4)OCO5)CC3)n2)c1`, the compound was called inactive.

Regarding `CC(C)NC(=O)Nc1ccc2c(c1)C(=O)N(C)[C@@H]1CC[C@@H](CC(=O)NCC(F)(F)F)O[C@@H]1CO2`, the compound was classed as inactive. Then `OC[C@H]1[C@@H](c2ccccc2)[C@@H](CNCC2CCC2)N1CC1CC1`, with “inactive”.
